The nature of test [1]: TOX21_p53_BLA_p2_viability: Viability Assessment in the Tox21 HCT-116 p53 Agonism Beta-lactamase Assay, Phase 2 (AID 2283591).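 Note: compound exposure lasted 16 h at 37 °C; actives lower the ATP signal meaning cytotoxicity.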 A digest of the protocol:
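HCT-116 p53-bla cells (4000/well) rested 5 h at 37C, then received compounds in DMSO (217-fold dilution) for 16 h at 37C, 5% CO2. After the CCF4 read, CellTiter-Glo was added; ATP luminescence was read after 30 min at room temperature.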

For test [2], the target named is Cellular tumor antigen p53 (Homo sapiens) (UniProt P04637). The test can be described thus: TOX21_p53_BLA_p2_ratio: Tox21 HCT-116 p53 Agonism Beta-lactamase Assay, Ratio, Phase 2 (AID 2283592). A digest of the protocol:
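In this cell-based reporter format, HCT116 cells were dosed with chemicals delivered from DMSO by 217-fold dilution and incubated 16 h at 37C. Emission at 460 and 530 nm after 2 h CCF4-AM loading provided the ratio, fitted upward versus DMSO.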

Test [3] is described as follows: TOX21_p53_BLA_p3_viability: Viability Assessment in the Tox21 HCT-116 p53 Agonism Beta-lactamase Assay, Phase 3 (AID 2283593).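 Note: cells exposed to compound for 16 h before reading.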 A digest of the protocol:
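HCT-116 cells (4000/well) rested 5 h at 37C, then got DMSO compounds by pin tool (217-fold dilution) for 16 h at 37C, 5% CO2. After the bla read, CellTiter-Glo was added and luminescence read at 30 min, room temperature.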

Test [4] deals with Cellular tumor antigen p53 (Homo sapiens) (UniProt P04637). Nature of the test: TOX21_p53_BLA_p3_ratio: Tox21 HCT-116 p53 Agonism Beta-lactamase Assay, Ratio, Phase 3 (AID 2283596). In a few lines: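 HCT116 p53-bla cells (4000/well) given compound in DMSO (217-fold dilution) after 5 h, incubated 16 h at 37C. CCF4-AM substrate 2 h at room temperature; 460/530 nm emission ratio, gain fitted against DMSO.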
Sequence of Cellular tumor antigen p53 (Homo sapiens) (P04637 whole entry, looked up): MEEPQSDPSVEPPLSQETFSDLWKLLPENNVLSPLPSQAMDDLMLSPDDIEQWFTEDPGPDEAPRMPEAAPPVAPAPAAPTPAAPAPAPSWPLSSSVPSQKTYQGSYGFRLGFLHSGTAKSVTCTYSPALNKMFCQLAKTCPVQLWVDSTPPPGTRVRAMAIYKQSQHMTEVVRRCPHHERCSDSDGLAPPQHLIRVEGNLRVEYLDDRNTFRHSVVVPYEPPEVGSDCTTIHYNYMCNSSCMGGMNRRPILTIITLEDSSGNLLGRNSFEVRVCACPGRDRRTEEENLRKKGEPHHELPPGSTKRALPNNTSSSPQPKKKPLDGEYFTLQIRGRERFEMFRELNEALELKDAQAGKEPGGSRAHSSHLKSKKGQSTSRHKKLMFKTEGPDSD

Test [5] is described as follows: TOX21_p53_BLA_p4_viability: Viability Assessment in the Tox21 HCT-116 p53 Agonism Beta-lactamase Assay, Phase 4 (AID 2283597).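 Note: hits lower the luminescence signal meaning cytotoxicity.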 In a few lines: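 We seeded HCT116 p53 reporter cells at 4000/well and waited 5 h. We then added compounds in DMSO at a 217-fold dilution and incubated for 16 h. Viability was read as CellTiter-Glo luminescence after 30 min at RT.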
The target of test [6] is Cellular tumor antigen p53 (Homo sapiens) (UniProt P04637). Nature of the test: TOX21_p53_BLA_p5_ratio: Tox21 HCT-116 p53 Agonism Beta-lactamase Assay, Ratio, Phase 5 (AID 2283599). A digest of the protocol:
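HCT-116 cells carrying a p53-inducible beta-lactamase reporter were seeded at 4000 cells/well and dosed after 5 h with compound in DMSO (217-fold dilution). After 16 h at 37C, CCF4-AM substrate was added for 2 h, and the 460/530 nm emission ratio was scored as gain-of-signal versus DMSO.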

Test [7] has the same target. Nature of the test: TOX21_p53_BLA_p4_ratio: Tox21 HCT-116 p53 Agonism Beta-lactamase Assay, Ratio, Phase 4 (AID 2283601). In a few lines:
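HCT116 cells carrying an inducible beta-lactamase reporter were plated at 4000 cells/well, rested 5 h, then exposed to compounds in DMSO (217-fold dilution) for 16 h at 37C. CCF4-AM substrate was loaded 2 h at room temperature; 460/530 nm emission ratio scored gain-of-signal versus DMSO.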

The nature of test [8]: TOX21_p53_BLA_p5_viability: Viability Assessment in the Tox21 HCT-116 p53 Agonism Beta-lactamase Assay, Phase 5 (AID 2283600). A digest of the protocol:
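Compounds, pinned from DMSO at 217-fold dilution, were left on the cells for 16 h. The viability endpoint was ATP content measured by CellTiter-Glo luminescence, where falling signal reflects cytotoxicity.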

Test [9] can be described thus: TOX21_TRB_BLA_Antagonist_Followup_viability: Viability Assessment in the Tox21 Thyroid Hormone Receptor beta Antagonism Beta-lactamase (BLA) Follow-Up Assay (AID 2283961). In a few lines: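 Viability read as CellTiter-Glo ATP luminescence (loss of signal = cytotoxicity) in the same plates as the TRβ-bla readout. TRβ-LBD/GAL4 UAS-bla HEK293T cells were exposed to compounds, 11 concentrations in triplicate, for 18 h at 37C/5% CO2.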

The target of the next test is THRB (gene 7068) (UniProt P10828). Nature of the test: TOX21_TRB_COA_Antagonist_Followup_ratio: Tox21 Thyroid Hormone Receptor beta Antagonism through Coactivator Recruitment Follow-Up Assay, Ratio (AID 2283967). In a few lines: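 Cell-free TR-FRET coactivator recruitment with GST-tagged TRβ LBD (5.0 nM) and fluorescein-labeled SRC-2 peptide (200 nM) detected by terbium anti-GST antibody (2 nM). The 520:495 nm emission ratio was normalized to DMSO (0%) and T3 (100%).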
Sequence of THRB (gene 7068) (P10828 whole entry, looked up, the tested form may be a part): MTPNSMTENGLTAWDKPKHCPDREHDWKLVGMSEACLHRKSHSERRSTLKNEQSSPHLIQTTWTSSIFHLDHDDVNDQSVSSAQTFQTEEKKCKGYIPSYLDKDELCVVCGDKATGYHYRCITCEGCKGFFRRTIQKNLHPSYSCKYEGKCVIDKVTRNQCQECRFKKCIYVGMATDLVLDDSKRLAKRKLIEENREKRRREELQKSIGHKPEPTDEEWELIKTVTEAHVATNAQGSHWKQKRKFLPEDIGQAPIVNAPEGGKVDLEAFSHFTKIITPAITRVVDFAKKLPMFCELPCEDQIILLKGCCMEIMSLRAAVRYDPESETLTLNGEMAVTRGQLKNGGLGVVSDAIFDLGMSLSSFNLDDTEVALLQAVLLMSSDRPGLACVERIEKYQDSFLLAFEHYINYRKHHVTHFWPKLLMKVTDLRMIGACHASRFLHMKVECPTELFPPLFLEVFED

The nature of test [10]: TOX21_TR_RXR_BLA_Antagonist_Followup_viability: Viability Assessment in the Tox21 Thyroid Hormone Receptor beta Retinoid X Receptor alpha (RXRa) Antagonism Beta-lactamase (BLA) Follow-Up Assay (AID 2283979). A digest of the protocol:
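RXRa-UAS-bla HEK293T cells seeded 2,500/well in phenol red-free DMEM with 2% charcoal-stripped FBS, attached 5 h, then exposed to compounds at 11 concentrations in triplicate for 16 h at 37C/5% CO2. Viability read by CellTiter-Glo ATP luminescence; bidirectional fit versus DMSO.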

Records with an inconclusive call do not appear. The source made the active and inactive calls. Rule for the calls: active = hit-call score of the fitted dose curve at least 0.9, where 1 is the maximum; inconclusive = response in the unintended direction; inactive = score below 0.9.

Turning to `O=P(O)(O)C(O)(Cc1cccnc1)P(=O)(O)O`, the call in [1], in test [2], in [3], in test [4], in [5] and in test [6] was inactive. Further, the outcome in test [7] was inactive.

`CCCCCCCCCCCCCCCC(=O)OC[C@H](COP(=O)([O-])OCC[N+](C)(C)C)OC(=O)CCCCCCCCCCCCCCC`: the result in test [1], in test [2], in test [3], in test [4], in test [5] and in [6] was inactive. The result in [7] was inactive.

Take `O=[N+]([O-])c1ccc(O)c2ncccc12`: the call in [1], in [2], in [3], in test [4], in [6] and in test [7] was inactive. Also, the AC50 (usually the midpoint of the concentration-response curve, whichever way the signal moves) in test [5] was 23 µM (active).

On to `Cc1c(C(=O)NCCO)[n+](=O)c2ccccc2n1[O-]`, for which the call in test [1], in [2], in test [3], in test [4], in test [5] and in test [6] was inactive. Also, the result in [7] was inactive.

As to `C1COC(NC(C2CC2)C2CC2)=N1`, the call in test [1], in [2], in [3], in test [4], in [5] and in [6] was inactive. For the same molecule, the AC50 in test [7] is 39.6 µM (active).

Take `CC(=O)Nc1ccc(C)cc1`: the call in test [1], in test [2], in test [3], in test [4], in [5] and in test [6] was inactive. For the same molecule, the outcome in test [7] was inactive.

As for `CC(C)(S)C(=O)N[C@@H](CS)C(=O)O`, the molecule was classed as inactive in test [1], in [2], in test [3], in [4], in test [5] and in test [6]. The result in [7] was inactive.

For the molecule `Cn1cc(NC(=O)c2cc(NC(=O)c3cc(NC=O)cn3C)cn2C)cc1C(=O)NCCC(=N)N`, the molecule was called inactive in test [1], in test [2], in [3], in test [4], in test [5] and in [6]. Moreover, the result in [7] was inactive.

In the case of `O=C1C(=Cc2cccs2)CCCC1=Cc1cccs1`, the molecule was classed as inactive in test [1], in test [2], in test [3], in [4], in test [5] and in test [6]. Further, in test [7], the outcome was inactive.

Regarding `NNc1ccc(C(=O)O)cc1`, the result in [1], in test [2], in test [3], in test [4], in test [5] and in [6] was inactive. The result in test [7] was inactive.

With `O=C(O)c1cccc(-c2noc(-c3ccccc3F)n2)c1`, the molecule was classed as inactive in test [1], in [2], in test [3], in test [4], in test [6] and in test [8]. Further, the molecule was classed as inactive (in test [9]; with THRB (gene 7068); in [10]). In addition, the AC50 in [5] is 23 µM (active).

On to `COc1cc(/C=C/c2ccccc2)oc(=O)c1`, for which the molecule was classed as inactive in test [1], in test [2], in test [3], in [4], in [5] and in [6]. Besides, in test [7], the outcome was inactive.

`C[N+]1(C)CCCC(OC(=O)C(O)(c2ccccc2)c2ccccc2)C1` (stereo not given): the molecule was classed as inactive in test [1], in test [2], in test [3], in [4], in test [5] and in [6]. The outcome in test [7] was inactive.

`CCN1CCCC1CNC(=O)c1cc(S(=O)(=O)CC)ccc1OC` (stereo not given): the molecule was called inactive in test [1], in test [2], in test [3], in [4], in [5] and in test [6]. The result in [7] was inactive.

Turning to `O=[N+]([O-])c1ccc(Oc2ccc(N=C=S)cc2)cc1`, the molecule was called inactive in test [1], in test [3] and in test [5]. Further, the AC50 in test [2] was 12.9 µM (active); in test [4], 8.52 µM (active); in [6] it was 10.8 µM (active); in test [7] it was 13.4 µM (active).

Regarding `CCCC1C(CC)=CC(CC)=CN1c1ccccc1` (stereo not given), the molecule was called inactive in test [1], in [2], in [3], in test [4], in test [5] and in [6]. The outcome in test [7] was inactive.

On to `CCCCCCCCCCCCCC(=O)OCC(COP(=O)([O-])OCC[N+](C)(C)C)OC(=O)CCCCCCCCCCCCC` (stereo not given), for which the result in [1], in [2], in [4], in test [5], in test [6] and in [7] was inactive. In addition, the AC50 in test [3] is 42.8 µM (active).

Turning to `CCCCCC[C@@H](CCC)C(=O)O`, the molecule was called inactive in [1], in [2], in [3], in test [4], in [5] and in test [6]. Besides, the outcome in [7] was inactive.

Take `C1CC(COCC2CO2)CCC1COCC1CO1` (stereo not given): the molecule was classed as inactive in test [1], in [2], in test [3], in test [4], in test [5] and in test [6]. In addition, the outcome in [7] was inactive.

As to `O=S(=O)(c1ccccc1)c1ccc(Cl)cc1`, the result in test [1], in test [2], in [3], in test [4], in [5] and in test [6] was inactive. In addition, the outcome in test [7] was inactive.

Consider `O=C1c2ccccc2C(=O)C1c1ccc2ccccc2n1`, for which the call in [1], in test [2], in [3], in test [4], in test [5] and in test [6] was inactive. Besides, the result in test [7] was inactive.

In the case of `Cc1ncc(C[n+]2csc(CCOP(=O)(O)OP(=O)(O)O)c2C)c(N)n1`, the molecule was classed as inactive in test [1], in test [2], in test [3], in test [4], in test [5] and in [6]. The result in test [7] was inactive.

As to `O=C(O)CCc1nc2ccccc2[nH]1`, the molecule was called inactive in [1], in test [2], in test [3], in test [4], in test [5] and in test [6]. For the same molecule, the result in test [7] was inactive.

As to `C=Cc1c(C)c2cc3[nH]c(cc4nc(cc5nc(cc1[nH]2)C(C)=C5CCC(=O)O)C(CCC(=O)O)=C4C)c(C)c3C=C`, the call in test [1], in test [2], in [3], in test [4], in test [5] and in [6] was inactive. The outcome in test [7] was inactive.

For `CCc1cccc(N(C)C(N)=Nc2cccc3ccccc23)c1`, the call in test [1], in [2], in [3], in test [4], in test [5] and in test [6] was inactive. Besides, in test [7], the result was inactive.

In the case of `O=C1CCC(c2ccccc2)(C2CCN(Cc3ccccc3)CC2)C(=O)N1` (stereo not given), the molecule was called inactive in test [1], in test [2], in test [3], in test [4], in test [5] and in test [6]. Besides, in [7], the outcome was inactive.

Source of the values: PubChem BioAssay (EPA / NIEHS).
